Each structure is given as a SMILES string. The panel holds about 79,000 compounds, 15% with a hit somewhere; the sample as a whole holds those more often. The source made the active and inactive calls. Rule as the data show it: active = growth inhibition above about 70%; inactive = the rest.

One experiment in a line: NCI Yeast Anticancer Drug Screen. Data for the sgs1 mgt1 strain (AID 161).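 Also: 0% = growth of cultures given vehicle only.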 Particulars: S. cerevisiae sgs1 mgt1 strain, at 50.0 µM (retest, dose inferred, filed as 5.0), active compounds read high. An outline of the steps: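 Mutant yeast exposed to compound; growth scored against vehicle-only wells.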
With `CCOC(=O)C1C(O)=C(P(=O)(C2=C(O)C(C(=O)OCC)C(c3ccc(OC(C)=O)cc3)C(C(=O)O)C2=O)N(CCCl)CCCl)C(=O)C(C(=O)O)C1c1ccc(OC(C)=O)cc1` (stereo not given), the growth inhibition was 95% (active).
Still for that read-out and setting: for `c1ccc([As+](c2ccccc2)(c2ccccc2)c2cccc3ccccc23)cc1` the value was 100% (active); for `CCCCCCCCc1ccc(OCCN(CCCl)CCCl)cc1`, 99% (active).
Turning to `S=C=NCCc1ccccc1`, the growth inhibition was -8% (inactive).
In the case of `COC1=C(Cl)C(=O)c2ccccc2C1=O`, the growth inhibition was 99% (active).
`CN(C)c1ccc(N=Nc2cccc(C(=O)[O-])c2)cc1.CN(C)c1ccc(N=Nc2cccc(C(=O)[O-])c2)cc1.NC1CCCCC1N.O=[N+]([O-])O.[Pt+4]`: the growth inhibition is 99% (active).
Still for that read-out and setting: for `CCOC(=O)c1ccc(N=Cc2ccc(N(CCCl)CCCl)cc2C)cc1` the value was 39% (inactive).
Same read-out and setting: for `O=c1s[se]c2ccccc12` the value was 99% (active).
As for `CC1CCC2(OC1)OC1C(O)C3C4CCC5CC(OC6OC(CO)C(OC7OC(CO)C(O)C(OC8OCC(O)C(O)C8O)C7OC7OC(CO)C(O)C(OC8OC(CO)C(O)C(O)C8O)C7O)C(O)C6O)C(O)CC5(C)C4CCC3(C)C1C2C` (stereo not given), the growth inhibition is 99% (active).
Same read-out and setting: under `CN(C)c1ccc(/C=C/c2cc3scc(-c4ccccc4)[n+]3c3ccccc23)cc1` stands 99% (active); under `CSCCC([NH-])C(=O)O.CSCCC([NH-])C(=O)O.[Zn+2]` (stereo not given), -1% (inactive); under `O=C(O)CN1CCN(CC(=O)O)CC(=O)[O][Hg][O]C(=O)C1`, 99% (active).
On the same count and under the same terms, for `Cc1c2ccncc2c(CN(CCCl)CCCl)c2c3ccccc3n(C)c12` the value was 86% (active); for `COc1ccc(P2(=S)Oc3ccc(C(c4ccccc4)(c4ccccc4)c4ccccc4)cc3O2)cc1` (stereo not given), 96% (active); for `Cc1cc[n+](C2=C(Nc3c(C)cccc3C)C(=O)c3ccccc3C2=O)cc1`, 67% (inactive).
On the same count and under the same terms, for `C(#C[PH+](c1ccccc1)c1ccccc1)c1ccccc1.C(#C[PH+](c1ccccc1)c1ccccc1)c1ccccc1.C(#C[PH+](c1ccccc1)c1ccccc1)c1ccccc1.[C-]#[O+].[C-]#[O+].[C-]#[O+].[Cr]` the value was 17% (inactive); for `CC(=O)O.[RuH].c1ccc([PH+](c2ccccc2)c2ccccc2)cc1.c1ccc([PH+](c2ccccc2)c2ccccc2)cc1.c1ccc([PH+](c2ccccc2)c2ccccc2)cc1`, 68% (inactive); for `O=C(N/N=C/c1cc(Br)cc(Br)c1[O-])c1ccccc1O.O=C(N/N=C/c1cc(Br)cc(Br)c1[O-])c1ccccc1O.[Ni+2]`, 99% (active).
Take `O=C(C[n+]1ccccc1)C1CCc2ccccc2C1` (stereo not given): the growth inhibition was 0% (inactive).
Take `CC(=O)[O-].CC(=O)[O-].O=C(N/N=C/c1cc(Cl)cc(Cl)c1[OH2+])c1ccncc1.[Zn+2]`: the growth inhibition is 30% (inactive).
The same measure, in the same setting: under `ClCCN(CCCl)CCN1c2ccc3ccccc3c2Sc2ccc3ccccc3c21` stands 61% (inactive); under `C=CCc1cc(Cl)ccc1OC(=O)N(C)C`, -2% (inactive); under `CC(=O)[O][Sn]([CH3])([CH3])[c]1ccccc1`, 92% (active).
Still for that read-out and setting: under `NCCNCCNCCNCCN` (tested in a mixture with another compound) stands 2% (inactive); under `CC(=O)[CH-]C(C)=O.CC(=O)[CH-]C(C)=O.[O-]c1ccccc1.[O-]c1ccccc1.[Ti+4]`, 19% (inactive); under `NC(=O)c1ccc(C(=O)Nc2ccc([As](=O)(O)O)cc2)cc1`, 3% (inactive).
For the molecule `[C-]#[O+].[C-]#[O+].[CH3][Sn]([CH3])[c]1ccccc1.[Fe+5].[c-]1[c-][c-][cH-][c-]1`, the growth inhibition is 88% (active).
On the same count and under the same terms, for `CC(C)(C)S.[Hg]` the value was 99% (active).
Still for that read-out and setting: for `O=C(O)C(O)(c1ccc(-c2ccccc2)cc1)c1ccc(-c2ccccc2)cc1` the value was 95% (active).
The same measure, in the same setting: under `Cc1ccc2c(-c3ccccc3)c3ccccc3[s+]c2c1` stands 99% (active); under `CCOC(=O)[C]1([Pb]([CH3])([CH3])[CH3])N=NC(C(=O)OC)=C1C(=O)OC` (stereo not given), 22% (inactive).
`CCCNC1=C(C)C(=O)C2=C(C1=O)[C@H](COC(N)=O)[C@]1(OC)[C@@H]3N[C@@H]3CN21`: the growth inhibition was 64% (inactive).
Same read-out and setting: under `CC(=O)c1ccc(-[n+]2c(C)cc(-c3ccccc3)cc2C)cc1` stands -8% (inactive).
For `CN1C(=O)C23CC4=CC=CC(O)C4N2C(=O)C1(CO)SS3` (stereo not given), the growth inhibition is 100% (active).
Regarding `CCN1CCC(O)(c2ccc(O)cc2)C(C(=O)c2ccc(O)cc2)C1` (stereo not given), the growth inhibition was 13% (inactive).
Still for that read-out and setting: under `CCCCCCCC[As](C)(=O)O` stands -55% (inactive); under `CCCCCCC(=O)[O][Hg][c]1ccccc1`, 100% (active).
Still for that read-out and setting: under `CCC[CH2][Sn]1([CH2]CCC)[O]C(=O)CN=Cc2ccccc2[O]1` stands 85% (active); under `C[C@]12CC[C@H](O)C[C@@H]1CC[C@@H]1[C@@H]2CC[C@]2(C)C(=O)/C(=C/O)C[C@@H]12`, 67% (inactive); under `CC(CCc1ccccc1)NC(C)C(O)c1ccc(O)cc1` (stereo not given), 66% (inactive).

The same experiment, now with this note: S. cerevisiae sgs1 mgt1 strain, at 50.0 µM, active compounds read high.
As to `CCOC(=O)C1C(O)=C(P(=O)(C2=C(O)C(C(=O)OCC)C(c3ccc(OC(C)=O)cc3)C(C(=O)O)C2=O)N(CCCl)CCCl)C(=O)C(C(=O)O)C1c1ccc(OC(C)=O)cc1` (stereo not given), the growth inhibition is 52% (inactive).
Still for that read-out and setting: under `c1ccc([As+](c2ccccc2)(c2ccccc2)c2cccc3ccccc23)cc1` stands 98.7% (active); under `CCCCCCCCc1ccc(OCCN(CCCl)CCCl)cc1`, 99.1% (active); under `S=C=NCCc1ccccc1`, 42.5% (inactive).
The same measure, in the same setting: under `COC1=C(Cl)C(=O)c2ccccc2C1=O` stands 99.6% (active).
Same read-out and setting: for `CN(C)c1ccc(N=Nc2cccc(C(=O)[O-])c2)cc1.CN(C)c1ccc(N=Nc2cccc(C(=O)[O-])c2)cc1.NC1CCCCC1N.O=[N+]([O-])O.[Pt+4]` the value was 93.2% (active).
Regarding `CCOC(=O)c1ccc(N=Cc2ccc(N(CCCl)CCCl)cc2C)cc1`, the growth inhibition is 67.7% (inactive).
On the same count and under the same terms, under `O=c1s[se]c2ccccc12` stands 90.1% (active).
On the same count and under the same terms, for `CC1CCC2(OC1)OC1C(O)C3C4CCC5CC(OC6OC(CO)C(OC7OC(CO)C(O)C(OC8OCC(O)C(O)C8O)C7OC7OC(CO)C(O)C(OC8OC(CO)C(O)C(O)C8O)C7O)C(O)C6O)C(O)CC5(C)C4CCC3(C)C1C2C` (stereo not given) the value was 93.8% (active); for `CN(C)c1ccc(/C=C/c2cc3scc(-c4ccccc4)[n+]3c3ccccc23)cc1`, 99.4% (active).
Same read-out and setting: for `CSCCC([NH-])C(=O)O.CSCCC([NH-])C(=O)O.[Zn+2]` (stereo not given) the value was 99.2% (active); for `O=C(O)CN1CCN(CC(=O)O)CC(=O)[O][Hg][O]C(=O)C1`, 99.5% (active).
As to `Cc1c2ccncc2c(CN(CCCl)CCCl)c2c3ccccc3n(C)c12`, the growth inhibition was 85.2% (active).
Still for that read-out and setting: for `COc1ccc(P2(=S)Oc3ccc(C(c4ccccc4)(c4ccccc4)c4ccccc4)cc3O2)cc1` (stereo not given) the value was 54.7% (inactive).
The same measure, in the same setting: for `Cc1cc[n+](C2=C(Nc3c(C)cccc3C)C(=O)c3ccccc3C2=O)cc1` the value was 68.1% (inactive); for `C(#C[PH+](c1ccccc1)c1ccccc1)c1ccccc1.C(#C[PH+](c1ccccc1)c1ccccc1)c1ccccc1.C(#C[PH+](c1ccccc1)c1ccccc1)c1ccccc1.[C-]#[O+].[C-]#[O+].[C-]#[O+].[Cr]`, 86.8% (active); for `CC(=O)O.[RuH].c1ccc([PH+](c2ccccc2)c2ccccc2)cc1.c1ccc([PH+](c2ccccc2)c2ccccc2)cc1.c1ccc([PH+](c2ccccc2)c2ccccc2)cc1`, 72.5% (active).
On the same count and under the same terms, under `O=C(N/N=C/c1cc(Br)cc(Br)c1[O-])c1ccccc1O.O=C(N/N=C/c1cc(Br)cc(Br)c1[O-])c1ccccc1O.[Ni+2]` stands 61.2% (inactive); under `O=C(C[n+]1ccccc1)C1CCc2ccccc2C1` (stereo not given), -1.5% (inactive); under `CC(=O)[O-].CC(=O)[O-].O=C(N/N=C/c1cc(Cl)cc(Cl)c1[OH2+])c1ccncc1.[Zn+2]`, 60.8% (inactive).
`ClCCN(CCCl)CCN1c2ccc3ccccc3c2Sc2ccc3ccccc3c21`: the growth inhibition is 85% (active).
The same measure, in the same setting: for `C=CCc1cc(Cl)ccc1OC(=O)N(C)C` the value was -6.55% (inactive); for `CC(=O)[O][Sn]([CH3])([CH3])[c]1ccccc1`, 92.5% (active).
On the same count and under the same terms, under `NCCNCCNCCNCCN` (tested in a mixture with another compound) stands 52.9% (inactive); under `CC(=O)[CH-]C(C)=O.CC(=O)[CH-]C(C)=O.[O-]c1ccccc1.[O-]c1ccccc1.[Ti+4]`, 11.4% (inactive); under `NC(=O)c1ccc(C(=O)Nc2ccc([As](=O)(O)O)cc2)cc1`, -43.2% (inactive).
On the same count and under the same terms, for `[C-]#[O+].[C-]#[O+].[CH3][Sn]([CH3])[c]1ccccc1.[Fe+5].[c-]1[c-][c-][cH-][c-]1` the value was 94.7% (active); for `CC(C)(C)S.[Hg]`, 99.7% (active); for `O=C(O)C(O)(c1ccc(-c2ccccc2)cc1)c1ccc(-c2ccccc2)cc1`, 96.2% (active).
For `Cc1ccc2c(-c3ccccc3)c3ccccc3[s+]c2c1`, the growth inhibition was 99.5% (active).
The same measure, in the same setting: under `CCOC(=O)[C]1([Pb]([CH3])([CH3])[CH3])N=NC(C(=O)OC)=C1C(=O)OC` (stereo not given) stands 29.8% (inactive).
The same measure, in the same setting: for `CCCNC1=C(C)C(=O)C2=C(C1=O)[C@H](COC(N)=O)[C@]1(OC)[C@@H]3N[C@@H]3CN21` the value was 39.6% (inactive); for `CC(=O)c1ccc(-[n+]2c(C)cc(-c3ccccc3)cc2C)cc1`, -13.6% (inactive); for `CN1C(=O)C23CC4=CC=CC(O)C4N2C(=O)C1(CO)SS3` (stereo not given), 93.2% (active).
Same read-out and setting: for `CCN1CCC(O)(c2ccc(O)cc2)C(C(=O)c2ccc(O)cc2)C1` (stereo not given) the value was 91.3% (active); for `CCCCCCCC[As](C)(=O)O`, 4.5% (inactive).
Consider `CCCCCCC(=O)[O][Hg][c]1ccccc1`, for which the growth inhibition is 99.7% (active).
Same read-out and setting: for `CCC[CH2][Sn]1([CH2]CCC)[O]C(=O)CN=Cc2ccccc2[O]1` the value was 90% (active); for `C[C@]12CC[C@H](O)C[C@@H]1CC[C@@H]1[C@@H]2CC[C@]2(C)C(=O)/C(=C/O)C[C@@H]12`, 87% (active).
The same measure, in the same setting: under `CC(CCc1ccccc1)NC(C)C(O)c1ccc(O)cc1` (stereo not given) stands 52.2% (inactive).
